From PubChem BioAssay (EPA / NIEHS)
Records with an inconclusive call do not appear. Calls of active or inactive are those of the source. How the source made its calls, unless noted: active means hit-call score of the fitted dose curve at least 0.9, where 1 is the maximum; inactive means score below 0.9.

Key:
[1] = BSK_3C_VCAM1: BioMAP Diversity Plus: 3C Assay for Vascular cell adhesion molecule 1 (VCAM1) Biomarker Activity (AID 2282999); conditions: BioMAP 3C HUVEC, VCAM1 ELISA, cytokine-stimulated; actives raise or lower the signal
Summary of the method: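 Human umbilical vein endothelial cells (3C system), biomarker read by ELISA 24 h after dosing; bidirectional fit against DMSO baseline. Cytotoxicity tracked by SRB total-protein staining in parallel cultures at biomarker time.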

[2] = BSK_4H_Eotaxin3: BioMAP Diversity Plus: 4H Assay for Eotaxin 3 Biomarker Activity (AID 2283000); conditions: primary human endothelial cells (HUVEC); actives raise or lower the signal
Summary of the method: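 Chemicals were added to human umbilical vein endothelium cultures, and Eotaxin-3 was quantified by ELISA at 24 h. Values were derived by bidirectional fitting with DMSO serving as negative control and activity baseline.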

[3] = biological target: human Peroxisome Proliferator-activated Receptor alpha (PPARa), PPARA (gene 5465) (UniProt Q07869); test: ATG_PPARa_TRANS: Attagene TRANS-FACTORIAL HepG2 Assay for human Peroxisome Proliferator-activated Receptor alpha (PPARa) (AID 2283001; active means hit-call score of the fitted dose curve at least 0.9, where 1 is the maximum)
Chain of human Peroxisome Proliferator-activated Receptor alpha (PPARa), PPARA (gene 5465) (Q07869 whole entry, looked up, the tested form may be a part): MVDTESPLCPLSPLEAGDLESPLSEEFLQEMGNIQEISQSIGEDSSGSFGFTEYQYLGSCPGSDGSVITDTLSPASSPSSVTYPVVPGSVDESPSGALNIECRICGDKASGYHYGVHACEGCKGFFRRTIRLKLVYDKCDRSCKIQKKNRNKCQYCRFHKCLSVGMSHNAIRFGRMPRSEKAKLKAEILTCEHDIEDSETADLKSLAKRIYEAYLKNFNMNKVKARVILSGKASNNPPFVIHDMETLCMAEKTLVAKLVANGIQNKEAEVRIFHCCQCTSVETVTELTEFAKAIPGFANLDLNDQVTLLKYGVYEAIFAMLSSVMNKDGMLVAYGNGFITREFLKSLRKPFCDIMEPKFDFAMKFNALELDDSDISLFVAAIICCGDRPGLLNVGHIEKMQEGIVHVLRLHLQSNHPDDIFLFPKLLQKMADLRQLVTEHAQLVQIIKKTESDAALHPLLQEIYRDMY
Summary of the method: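 HepG2 cells transiently transfected with multiplexed GAL4-UAS reporters driven by exogenous chimeric NR-Gal4 proteins; reporter mRNA measured after 24 h dosing. Read-out by RT-PCR, 6-FAM labelling, HpaI digestion and capillary electrophoresis; gain of signal versus DMSO.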

[4] = biological target: human Peroxisome Proliferator-activated Receptor delta (PPARd), PPARD (gene 5467) (UniProt Q03181); test: ATG_PPARd_TRANS: Attagene TRANS-FACTORIAL HepG2 Assay for human Peroxisome Proliferator-activated Receptor delta (PPARd) (AID 2283002; active means hit-call score of the fitted dose curve at least 0.9, where 1 is the maximum)
Chain of human Peroxisome Proliferator-activated Receptor delta (PPARd), PPARD (gene 5467) (Q03181 whole entry, looked up, the tested form may be a part): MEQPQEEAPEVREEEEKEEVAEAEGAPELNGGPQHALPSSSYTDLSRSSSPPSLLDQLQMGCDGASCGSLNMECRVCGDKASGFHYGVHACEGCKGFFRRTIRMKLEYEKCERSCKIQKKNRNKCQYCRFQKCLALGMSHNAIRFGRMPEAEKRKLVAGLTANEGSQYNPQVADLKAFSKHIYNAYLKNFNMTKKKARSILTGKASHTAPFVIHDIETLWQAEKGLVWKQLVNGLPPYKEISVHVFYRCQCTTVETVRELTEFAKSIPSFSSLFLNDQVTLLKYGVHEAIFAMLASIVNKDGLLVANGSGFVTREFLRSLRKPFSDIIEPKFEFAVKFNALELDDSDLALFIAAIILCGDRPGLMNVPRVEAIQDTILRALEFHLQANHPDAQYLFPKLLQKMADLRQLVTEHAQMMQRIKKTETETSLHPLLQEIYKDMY
Summary of the method: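 HepG2 cells transiently transfected with GAL4-UAS multiplexed reporter units driven by exogenous chimeric NR-GAL4 proteins; 24 h compound exposure. Reporter mRNA measured by RT-PCR, 6-FAM primer extension, HpaI digestion and capillary electrophoresis; gain of signal fitted relative to DMSO.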

[5] = read-out: Intercellular Adhesion Molecule 1 (ICAM1), ICAM1 (gene 3383); test: BSK_3C_ICAM1: BioMAP Diversity Plus: 3C Assay for Intercellular Adhesion Molecule 1 (ICAM1) Biomarker Activity (AID 2283003); conditions: primary human endothelial cells (HUVEC); actives raise or lower the signal
Summary of the method: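 HUVEC primary cells stimulated under 3C conditions; ICAM1 measured by ELISA 24 h after compound dosing. Curves fitted bidirectionally against the DMSO baseline. Overt cytotoxicity checked by SRB staining of parallel cultures.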

[6] = BSK_3C_Proliferation: Cell Proliferation Assessment in the BioMAP Diversity Plus: 3C Assay (AID 2283006); conditions: primary human endothelial cells (HUVEC);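 on AC50: potency may reflect either rise or fall in cell number versus DMSO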
Summary of the method: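 Subconfluent HUVEC (3C system) cultured with chemical; relative cell number read at 48 h by sulforhodamine B total-protein staining (0.1% SRB after 10% TCA fixation, 560 nm). Bidirectional fit relative to DMSO.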

[7] = biological target: Peroxisome proliferator-activated receptor gamma (Homo sapiens) (UniProt P37231); test: ATG_PPARg_TRANS: Attagene TRANS-FACTORIAL HepG2 Assay for human Peroxisome Proliferator-activated Receptor-gamma (PPARg) (AID 2283007; active means hit-call score of the fitted dose curve at least 0.9, where 1 is the maximum)
Chain of Peroxisome proliferator-activated receptor gamma (Homo sapiens) (P37231 whole entry, looked up, the tested form may be a part): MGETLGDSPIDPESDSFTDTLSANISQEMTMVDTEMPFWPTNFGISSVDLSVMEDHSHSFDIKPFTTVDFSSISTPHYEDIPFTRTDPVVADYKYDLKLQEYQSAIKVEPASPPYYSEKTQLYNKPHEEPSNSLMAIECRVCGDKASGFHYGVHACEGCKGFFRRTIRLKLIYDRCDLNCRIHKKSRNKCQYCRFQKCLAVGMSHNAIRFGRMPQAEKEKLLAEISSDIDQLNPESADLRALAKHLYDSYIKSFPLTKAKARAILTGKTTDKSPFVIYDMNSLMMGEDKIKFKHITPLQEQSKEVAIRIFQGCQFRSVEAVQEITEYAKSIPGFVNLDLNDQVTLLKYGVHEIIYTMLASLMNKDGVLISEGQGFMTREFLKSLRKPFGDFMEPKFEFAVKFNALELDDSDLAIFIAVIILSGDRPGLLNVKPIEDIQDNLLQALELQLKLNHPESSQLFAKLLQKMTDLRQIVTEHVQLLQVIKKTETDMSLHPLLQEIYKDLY
Summary of the method: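 Transient transfection of HepG2 with GAL4-UAS-driven reporter units; chemical dosing 24 h; total RNA → oligo(dT) RT → PCR with reporter primers → 6-FAM primer extension → HpaI digest 2 h 37 C → capillary electrophoresis. Positive direction vs DMSO.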

[8] = biological target: Nuclear receptor subfamily 1 group I member 2 (Homo sapiens) (UniProt O75469); test: ATG_PXR_TRANS: Attagene TRANS-FACTORIAL HepG2 Assay for human Pregnane X Receptor (PXR) (AID 2283008; active means hit-call score of the fitted dose curve at least 0.9, where 1 is the maximum)
Chain of Nuclear receptor subfamily 1 group I member 2 (Homo sapiens) (O75469 whole entry, looked up, the tested form may be a part): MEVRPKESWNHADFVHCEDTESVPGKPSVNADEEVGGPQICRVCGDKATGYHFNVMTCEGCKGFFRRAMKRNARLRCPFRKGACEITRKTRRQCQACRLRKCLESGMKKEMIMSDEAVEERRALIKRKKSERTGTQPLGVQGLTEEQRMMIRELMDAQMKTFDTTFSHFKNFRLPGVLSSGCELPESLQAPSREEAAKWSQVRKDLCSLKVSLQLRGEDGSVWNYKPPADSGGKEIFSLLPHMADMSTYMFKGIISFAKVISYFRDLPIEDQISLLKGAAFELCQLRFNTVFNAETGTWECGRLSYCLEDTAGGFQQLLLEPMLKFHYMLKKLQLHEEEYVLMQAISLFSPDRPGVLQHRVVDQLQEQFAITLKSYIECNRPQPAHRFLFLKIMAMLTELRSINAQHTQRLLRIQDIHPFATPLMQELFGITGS
Summary of the method: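 Fluorescence intensity of FAM-labelled, HpaI-digested reporter amplicons, separated by capillary electrophoresis, quantifies induction. HepG2 cells with PXR-Gal4 trans-reporter system were exposed 24 h; DMSO defines baseline.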

[9] = biological target: human Retinoic Acid Receptor gamma (RARg), RARG (gene 5916) (UniProt P13631); test: ATG_RARg_TRANS: Attagene TRANS-FACTORIAL HepG2 Assay for human Retinoic Acid Receptor gamma (RARg) (AID 2283009; active means hit-call score of the fitted dose curve at least 0.9, where 1 is the maximum;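 on AC50: AC50 is for reporter induction above DMSO meaning RARg activation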)
Chain of human Retinoic Acid Receptor gamma (RARg), RARG (gene 5916) (P13631 whole entry, looked up, the tested form may be a part): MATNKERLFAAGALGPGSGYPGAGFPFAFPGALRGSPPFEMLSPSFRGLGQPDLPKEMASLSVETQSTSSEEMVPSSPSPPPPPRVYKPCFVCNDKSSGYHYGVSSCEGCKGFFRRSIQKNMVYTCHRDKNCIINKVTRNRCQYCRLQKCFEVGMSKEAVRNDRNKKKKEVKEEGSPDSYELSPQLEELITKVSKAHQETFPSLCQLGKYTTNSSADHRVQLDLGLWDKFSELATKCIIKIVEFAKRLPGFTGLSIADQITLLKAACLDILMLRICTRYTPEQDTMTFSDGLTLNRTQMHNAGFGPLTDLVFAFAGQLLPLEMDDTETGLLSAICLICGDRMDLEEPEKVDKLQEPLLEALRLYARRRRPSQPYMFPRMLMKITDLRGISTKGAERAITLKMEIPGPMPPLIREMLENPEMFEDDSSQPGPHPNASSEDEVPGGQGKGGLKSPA
Summary of the method: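 HepG2 transiently transfected with GAL4-UAS reporter units and chimeric NR-Gal4 constructs; 24 h compound exposure. Reporter mRNA quantified by RT-PCR, FAM labeling, HpaI digestion and capillary electrophoresis; gain-of-signal versus DMSO.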

[10] = biological target: Retinoic acid receptor RXR-alpha (Homo sapiens) (UniProt P19793); test: ATG_RXRa_TRANS: Attagene TRANS-FACTORIAL HepG2 Assay for human Retinoid X Receptor alpha (RXRa) (AID 2283012; active means hit-call score of the fitted dose curve at least 0.9, where 1 is the maximum)
Chain of Retinoic acid receptor RXR-alpha (Homo sapiens) (P19793 whole entry, looked up, the tested form may be a part): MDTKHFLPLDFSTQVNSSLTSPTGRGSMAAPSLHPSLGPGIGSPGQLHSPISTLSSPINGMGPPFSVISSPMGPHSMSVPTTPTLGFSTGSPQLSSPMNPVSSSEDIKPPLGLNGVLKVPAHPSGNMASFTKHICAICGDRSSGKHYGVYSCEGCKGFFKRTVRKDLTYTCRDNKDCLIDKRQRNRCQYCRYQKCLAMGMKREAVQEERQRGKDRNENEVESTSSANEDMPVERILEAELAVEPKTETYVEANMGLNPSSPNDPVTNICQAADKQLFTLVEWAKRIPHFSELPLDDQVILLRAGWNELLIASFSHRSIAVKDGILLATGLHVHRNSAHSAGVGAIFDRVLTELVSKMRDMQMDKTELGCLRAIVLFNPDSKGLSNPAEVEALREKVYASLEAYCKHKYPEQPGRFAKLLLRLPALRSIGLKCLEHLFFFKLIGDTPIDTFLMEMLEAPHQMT
Summary of the method: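 HepG2 cells transiently transfected with GAL4-UAS reporter units and chimeric RXRa-Gal4 protein, treated 24 h. Reporter mRNA measured by RT-PCR, fluorescent labelling, HpaI digestion and capillary electrophoresis. Induction fitted against DMSO.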

[11] = biological target: human Retinoid X Receptor beta (RXRb), RXRB (gene 6257) (UniProt P28702); test: ATG_RXRb_TRANS: Attagene TRANS-FACTORIAL HepG2 Assay for human Retinoid X Receptor beta (RXRb) (AID 2283013; active means hit-call score of the fitted dose curve at least 0.9, where 1 is the maximum)
Chain of human Retinoid X Receptor beta (RXRb), RXRB (gene 6257) (P28702 whole entry, looked up, the tested form may be a part): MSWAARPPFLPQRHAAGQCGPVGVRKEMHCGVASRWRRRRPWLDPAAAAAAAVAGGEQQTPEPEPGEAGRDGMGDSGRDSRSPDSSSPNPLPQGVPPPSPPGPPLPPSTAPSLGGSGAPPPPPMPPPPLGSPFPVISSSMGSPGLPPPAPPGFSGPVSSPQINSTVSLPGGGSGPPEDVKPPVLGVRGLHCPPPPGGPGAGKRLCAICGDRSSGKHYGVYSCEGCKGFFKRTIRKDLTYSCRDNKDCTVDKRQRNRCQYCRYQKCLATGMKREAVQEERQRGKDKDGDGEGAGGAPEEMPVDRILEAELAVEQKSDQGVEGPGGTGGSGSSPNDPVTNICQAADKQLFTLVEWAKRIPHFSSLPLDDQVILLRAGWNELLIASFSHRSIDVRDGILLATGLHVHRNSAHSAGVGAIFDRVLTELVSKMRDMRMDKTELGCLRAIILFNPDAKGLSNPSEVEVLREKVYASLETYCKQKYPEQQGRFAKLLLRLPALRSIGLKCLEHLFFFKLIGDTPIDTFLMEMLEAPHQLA
Summary of the method: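 HepG2 cells were transiently transfected with multiplexed GAL4-UAS reporters and a chimeric RXRb-Gal4 construct, then exposed for 24 h. Reporter mRNA was quantified by RT-PCR, FAM labeling, HpaI digestion and capillary electrophoresis; gain of signal was scored against DMSO.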

[12] = biological target: human Thyroid Receptor alpha (THRa1), THRA (gene 7067) (UniProt P10827); test: ATG_THRa1_TRANS: Attagene TRANS-FACTORIAL HepG2 Assay for human Thyroid Receptor alpha (THRa1) (AID 2283014; active means hit-call score of the fitted dose curve at least 0.9, where 1 is the maximum)
Chain of human Thyroid Receptor alpha (THRa1), THRA (gene 7067) (P10827 whole entry, looked up, the tested form may be a part): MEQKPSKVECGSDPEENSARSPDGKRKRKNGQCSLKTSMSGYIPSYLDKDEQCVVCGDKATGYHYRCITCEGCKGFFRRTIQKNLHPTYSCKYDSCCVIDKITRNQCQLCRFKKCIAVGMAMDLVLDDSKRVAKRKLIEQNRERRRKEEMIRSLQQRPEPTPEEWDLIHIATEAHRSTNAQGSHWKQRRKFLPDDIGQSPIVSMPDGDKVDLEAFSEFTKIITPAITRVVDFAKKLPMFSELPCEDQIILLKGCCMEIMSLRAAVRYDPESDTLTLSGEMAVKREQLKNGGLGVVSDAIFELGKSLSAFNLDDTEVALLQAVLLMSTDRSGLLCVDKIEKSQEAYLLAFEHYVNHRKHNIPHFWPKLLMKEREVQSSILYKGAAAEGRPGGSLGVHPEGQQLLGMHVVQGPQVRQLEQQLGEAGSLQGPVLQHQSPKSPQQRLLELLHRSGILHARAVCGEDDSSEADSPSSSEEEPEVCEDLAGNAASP
Summary of the method: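 Reporter transcript induction, read by capillary electrophoresis of 6-FAM-labelled RT-PCR products, reflects activity of a transfected THRa1-Gal4 fusion in HepG2 liver cells. Cells were dosed for 24 h; activity was fitted in the positive direction against DMSO.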

[13] = read-out: E-selectin (Homo sapiens) (UniProt P16581); test: BSK_3C_Eselectin: BioMAP Diversity Plus: 3C Assay for Eselectin Biomarker Activity (AID 2283015); conditions: primary human endothelial cells (HUVEC); actives raise or lower the signal
Summary of the method: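 ELISA read-out of E-selectin on endothelial monolayers after 24 h chemical treatment. Human umbilical vein primary cells served as the system, with DMSO defining baseline activity for bidirectional fitting.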

[14] = read-out: Interleukin-1 alpha (IL1a), IL1A (gene 3552); test: BSK_BE3C_IL1a: BioMAP Diversity Plus: BE3C Assay for Interleukin-1 alpha (IL1a) Biomarker Activity (AID 2283016); conditions: primary human bronchial epithelial cells; actives raise or lower the signal
Summary of the method: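 Human primary bronchial epithelial cells, 24 h chemical exposure; IL-1a quantified by ELISA, fitted bidirectionally against DMSO. Cytotoxicity assessed in parallel by SRB total-protein staining at the time of measurement.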

[15] = read-out: Monocyte Chemoattractant Protein-1 (MCP1), CCL2 (gene 6347); test: BSK_3C_MCP1: BioMAP Diversity Plus: 3C Assay for Monocyte Chemoattractant Protein-1 (MCP1) Biomarker Activity (AID 2283017); conditions: primary human endothelial cells (HUVEC); actives raise or lower the signal
Summary of the method: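 ELISA read-out of MCP-1 from human umbilical vein endothelial cell cultures harvested 24 h post-dosing. Gain or loss of signal was fitted relative to DMSO.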

[16] = read-out: Monocyte Chemoattractant Protein-1 (MCP1), CCL2 (gene 6347); test: BSK_4H_MCP1: BioMAP Diversity Plus: 4H Assay for Monocyte Chemoattractant Protein-1 (MCP1) Biomarker Activity (AID 2283018); conditions: primary human endothelial cells (HUVEC); actives raise or lower the signal
Summary of the method: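 Human umbilical vein endothelial cells (4H system) exposed to chemicals for 24 h in 96-well format. MCP-1 measured by ELISA; bidirectional fitting against DMSO, with SRB total-protein staining in parallel cultures for cytotoxicity.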

[17] = read-out: Human Leukocyte Antigen - DR isotype (HLADR), HLA-DRA (gene 3122); test: BSK_3C_HLADR: BioMAP Diversity Plus: 3C Assay for Human Leukocyte Antigen - DR isotype (HLADR) Biomarker Activity (AID 2283019); conditions: primary human endothelial cells (HUVEC); actives raise or lower the signal
Summary of the method: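 ELISA readout of surface HLA-DR on human umbilical vein endothelium, taken 24 h after chemical treatment. Gain- and loss-of-signal were both fitted relative to DMSO.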

[18] = biological target: human Retinoic Acid Receptor beta (RARb), RARB (gene 5915) (UniProt P10826); test: ATG_RARb_TRANS: Attagene TRANS-FACTORIAL HepG2 Assay for human Retinoic Acid Receptor beta (AID 2283004; active means hit-call score of the fitted dose curve at least 0.9, where 1 is the maximum)
Summary of the method: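 Transient transfection of HepG2 with multiple reporter units → chemical dosing, 24 h → total RNA isolation → RT with oligo(dT) → reporter-specific PCR, 6-FAM primer extension, HpaI digest → capillary electrophoresis. Positive direction vs DMSO control.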

[19] = biological target: Retinoic acid receptor alpha (Homo sapiens) (UniProt P10276); test: ATG_RARa_TRANS: Attagene TRANS-FACTORIAL HepG2 Assay for human Retinoic Acid Receptor alpha (RARa) (AID 2283005; active means hit-call score of the fitted dose curve at least 0.9, where 1 is the maximum)
Chain of Retinoic acid receptor alpha (Homo sapiens) (P10276 whole entry, looked up, the tested form may be a part): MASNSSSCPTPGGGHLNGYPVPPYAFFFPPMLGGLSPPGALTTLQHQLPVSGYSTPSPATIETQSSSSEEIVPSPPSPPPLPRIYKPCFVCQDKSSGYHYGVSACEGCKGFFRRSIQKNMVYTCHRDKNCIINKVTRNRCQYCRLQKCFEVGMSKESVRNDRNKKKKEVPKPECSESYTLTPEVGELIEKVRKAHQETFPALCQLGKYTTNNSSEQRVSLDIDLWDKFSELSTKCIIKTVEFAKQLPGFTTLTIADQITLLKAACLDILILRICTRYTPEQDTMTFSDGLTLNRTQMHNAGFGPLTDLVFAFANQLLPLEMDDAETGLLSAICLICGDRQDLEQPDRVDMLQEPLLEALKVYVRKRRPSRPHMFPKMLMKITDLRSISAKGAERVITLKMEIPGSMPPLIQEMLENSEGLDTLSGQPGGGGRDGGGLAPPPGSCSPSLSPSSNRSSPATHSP
Summary of the method: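 HepG2 transiently transfected with multiplex GAL4-UAS reporter units including a human RARa–GAL4 chimera; 24 h compound exposure. Reporter mRNA quantified by RT-PCR, 6-FAM labeling and capillary electrophoresis; gain of signal versus DMSO.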

[20] = biological target: human RAR-related Orphan Receptor gamma (RORg), RORC (gene 6097) (UniProt P51449); test: ATG_RORg_TRANS: Attagene TRANS-FACTORIAL HepG2 Assay for human RAR-related Orphan Receptor gamma (RORg) (AID 2283011; active means hit-call score of the fitted dose curve at least 0.9, where 1 is the maximum)
Summary of the method: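 First, HepG2 liver cells were transfected with GAL4-UAS-driven reporter constructs and the RORg-Gal4 fusion. Next, they were treated with chemical for 24 h. Finally, reporter mRNA was quantified by RT-PCR and capillary electrophoresis, with upward activity fitted against DMSO.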

Measured: AC50

Chain of E-selectin (Homo sapiens) (P16581 whole entry, looked up): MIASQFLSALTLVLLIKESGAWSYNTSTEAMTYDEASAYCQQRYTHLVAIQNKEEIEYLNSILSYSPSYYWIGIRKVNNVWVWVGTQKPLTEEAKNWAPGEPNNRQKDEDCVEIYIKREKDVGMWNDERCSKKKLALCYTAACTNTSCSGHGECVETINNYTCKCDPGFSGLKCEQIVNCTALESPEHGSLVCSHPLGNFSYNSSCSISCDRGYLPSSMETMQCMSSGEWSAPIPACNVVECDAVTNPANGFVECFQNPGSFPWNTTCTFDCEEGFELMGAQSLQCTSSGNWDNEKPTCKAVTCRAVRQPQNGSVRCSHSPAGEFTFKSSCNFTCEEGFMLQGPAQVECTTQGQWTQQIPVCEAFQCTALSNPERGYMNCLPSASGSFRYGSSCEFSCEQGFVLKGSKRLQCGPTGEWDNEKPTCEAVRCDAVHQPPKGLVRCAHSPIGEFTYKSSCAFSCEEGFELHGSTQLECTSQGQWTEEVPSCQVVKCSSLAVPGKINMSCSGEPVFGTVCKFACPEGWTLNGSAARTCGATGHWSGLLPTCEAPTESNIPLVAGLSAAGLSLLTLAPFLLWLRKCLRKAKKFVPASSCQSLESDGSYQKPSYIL

CCOP(=S)(OCC)SCS(=O)(=O)CC
active: [8] 5.73 µM
not listed: [18] | [19] | [20]
inactive: all other assays above

C=CC(=O)OCC(CC)(COC(=O)C=C)COC(=O)C=C
active: [1] 2.55 µM | [2] 2.41 µM | [5] 2.71 µM | [6] 1.7 µM | [7] 24.3 µM | [8] 0.793 µM | [13] 2.37 µM | [14] 5.88 µM | [15] 2.66 µM | [16] 1.9 µM | [17] 1.38 µM
inactive: [3] | [4] | [9] | [10] | [11] | [12]

Cc1c([N+](=O)[O-])cc2c(c1[N+](=O)[O-])C(C)(C)CC2(C)C
active: [2] 2.15 µM | [6] 2.4 µM | [8] 0.862 µM | [9] 2.08 µM | [10] 8.24 µM | [11] 1.37 µM | [17] 11.9 µM
not listed: [3] | [20]
inactive: all other assays above

CCNc1nc(Cl)nc(NC(C)(C)C)n1
active: [8] 4.35 µM | [11] 49.1 µM
not listed: [3] | [16]
inactive: all other assays above

CCOP(=S)(OCC)SCSc1ccc(Cl)cc1
active: [2] 7.22 µM | [6] 11.8 µM | [8] 5.52 µM | [11] 13.5 µM | [14] 0.212 µM | [16] 8.96 µM | [17] 27.5 µM
not listed: [3] | [9] | [18] | [19] | [20]
inactive: all other assays above

CCOP(=S)(NC(C)C)Oc1ccccc1C(=O)OC(C)C (stereo not drawn)
active: [7] 8.99 µM | [8] 0.599 µM | [11] 13.3 µM | [13] 20 µM
not listed: [3] | [9] | [12] | [18] | [19] | [20]
inactive: all other assays above

O=c1ssc(Cl)c1Cl
active: [1] 5.62 µM | [2] 4.22 µM | [5] 11.3 µM | [6] 1.45 µM | [7] 33.4 µM | [13] 6.13 µM | [14] 12.2 µM | [15] 8.43 µM | [16] 3.92 µM | [17] 3.59 µM
inactive: [4] | [8] | [10] | [12]
